The list is not random: actives were taken first. Their share in the collection is about 21%.
Pf growth 96h – P. falciparum growth inhibition at 96 hours; P. falciparum luciferase reporter growth, 96 h; Potency, µM (titrated, usually from 28.7 µM), for inactives: at the top dose activity change, negative = inhibition, usual class: inhibitors; hit rate 6.9% among 320,000; AID 504834; also: potency is read from the fitted curve at half-maximal effect; % is scaled to controls: 0 for no effect and ±100 for the full control effect
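Compounds incubated with erythrocytes infected by luciferase-expressing P. falciparum (2% hematocrit, 0.05% parasitemia final) for 96 hours, 37 C in 5% CO2. Growth inhibition scored as decreased luciferase luminescence.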
SARS PLpro yeast – SARS-CoV PLP inhibition in yeast | S. cerevisiae expressing SARS-CoV PLpro, growth rescue | Potency, µM (titrated, usually from 32.9 µM), without a hit: top-dose activity, positive = growth rescue, usual class: activators | hit rate 0.19% among 330,000; calls by dose curve; also: potency is read from the fitted curve at half-maximal effect; 0% is about no effect; nearly all actives have a fitted effect of over 55% in size
Shiga toxin inh – blocks Shiga toxin action in Vero cells; inhibition, % at 38.7 µM; AID 2315; hit rate 9.2% among 290,000; Vero cells, Shiga toxin protein synthesis inhibition reporter; in the data active = inhibition mostly above about 28%, no sharp cut-off; inactive = mostly below about 43%; also: 0% is about no effect
NS1 function inh – influenza NS1 inhibition; Potency, µM (titrated, usually from 46.1 µM), without a hit: top-dose activity, positive = more growth; hit rate 0.4% among 270,000; calls by dose curve; also: potency is read from the fitted curve at half-maximal effect; actives are rising curves; nearly all actives have a fitted effect of over 50% in size
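In this qHTS, NS1 from influenza A is expressed in budding yeast, where it slows growth. Cells are switched from glucose to 2% galactose medium (pH 6.0, -URA), treated with compound, and growth recovery is read at OD600.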
CHX counter – counter-screen hit for Shiga toxin inhibitors, cycloheximide. cell reporter, cycloheximide protein synthesis inhibition counterscreen. AID 2314. hit rate 12% among 300,000. max response, %; in the data active = max response mostly above about 13%, no sharp cut-off; inactive = mostly below about 14%; also: read at 38.3 µM for the half of the compounds with a filed dose; 0% is about no effect
Pf growth 48h – P. falciparum growth inhibition at 48 hours (one generation). P. falciparum luciferase growth in erythrocytes, 48 h. Potency, µM (series often up to 28.7 µM), without a hit: at the highest dose activity change, negative = inhibition, most hits filed as inhibitors. hit rate 5.9% among 310,000. AID 504832; also: potency is read from the fitted curve at half-maximal effect; % is scaled to controls: 0 for no effect and ±100 for the full control effect
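Parasite viability was followed by luminescence of a genomically integrated firefly luciferase. Cultures held 0.1% parasitemia at 2% hematocrit (final), incubated under 5% CO2 at 37 C.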
* = called active by the depositor; i = inactive; ? = inconclusive; . = no result shown; ! = a repeat was not active; [ ] = remark or other dose. Unless noted, calls follow the shape of the dose curve; as a rule, active = well fitted inhibition curve with a large enough effect; inconclusive = small, poorly fitted or top-dose-only effect, or another doubt; inactive = no such curve, though single readings can be large or run the other way.

SMILES	Pf growth 96h	SARS PLpro yeast	Shiga toxin inh	NS1 function inh	CHX counter	Pf growth 48h
COc1ccc(C2=Nn3c(nnc3-c3ccc(OC)c(OC)c3)SC2)c(OC)c1	.	.	21.8	.	-1.5	.
Cc1ccc(-n2cc(CNCCCn3ccnc3C)c(-c3ccc(F)cc3)n2)cc1	22.7%	1.4%	3.8	-0.4%	2.4	2.33µM*
Cc1nc(NC(=O)CSc2cc(C)c3ccccc3n2)c(Cl)cc1Cl	14.1%	-5.0%	5.7	10.1%	-1.3	-11.1%
Cc1ccc(C)c(N2CCN(C(=O)CCc3nc(-c4ccc(Br)cc4)no3)CC2)c1	.	-2.5%	.	.	.	.
CNC(=S)N1CCC(Cc2ccccc2)CC1	1.9%	3.2%	-10.0	-5.3%	1.0	?
Cc1ccc(SCc2cc(=O)n3ccsc3n2)c(C)c1	i	-24.3%	47.4	-5.6%	21.3*	23.2%
COc1cc(NC(=O)CN2CCN(c3ccccc3F)CC2)c(C)cc1[N+](=O)[O-]	-25.5%	0.3%	-10.5	13.5%	-5.0	10.6%
CC(=O)Nc1sc(C)c(C)c1CN1CCN(Cc2ccccc2)CC1	4.15µM*	-1.2%	10.2	1.3%	10.6	?
Cc1ccc(NC(=S)N2CCc3[nH]c4ccccc4c3C2)cc1	14.1%	0.4%	-4.1	-4.5%	2.5	3.8%
Cc1ccc(S(=O)(=O)N/N=C/c2cc([N+](=O)[O-])ccc2O)cc1[N+](=O)[O-]	?	-2.7%	77.2	.	3.7	i
CCOC(=O)c1c(C)[nH]c2cc(Br)c(OC)cc12	-6.1%	-5.5%	0.8	-45.5%	17.5*	?
CC1=C(C(=O)OCc2ccccc2)C(c2cccc([N+](=O)[O-])c2)NC(=O)N1C (configuration not stated)	?	3.0%	-15.2	21.8%	-2.9	-0.1%
CCOc1ccc(NC(=S)NNC(=O)c2cc(Br)ccc2Cl)cc1	-33.1%[5.75 µM]	-2.6%	-3.2	.	9.0	-8.2%
COc1ccc(N2CCN(C3CCCN(C(=O)CCN4CCCCO4)C3)CC2)cc1 (configuration not stated)	3.3%	2.4%	-3.8	3.2%	-2.3	0.0%
Cc1[nH]c2ccccc2c1/C=C(\C#N)C(=O)NC1CC1	106.3%	1.5%	129.2*	-8.1%	55.1*	41.6%
COC(=O)c1cc(COC(=O)CNC(=O)c2ccc(Br)cc2)oc1C	.	8.0%	.	.	.	.
CCN(CC)C(=O)CCCSc1nnc(Nc2ccccc2F)s1	?	-0.3%	85.3*	.	44.5*	20.0%
CCn1c(SCC(=O)Nc2ccc3c(c2)oc2ccccc23)nnc1-c1ccc(N)cc1	?	-15.4%	39.2	20.6%	35.2*	.
Cc1occc1C(=O)O/N=C(\N)c1ccc(Cl)cc1	?	-20.8%	135.9*	-72.7%	66.1*	?
CN1CCN(C(=S)NC(CC(=O)c2ccccc2)c2ccccc2)CC1 (configuration not stated)	?	-1.8%	-9.4	-0.8%	-3.0	-24.0%
CC(=O)NC(CC(C)C)C(=O)NC(=O)NCc1ccccc1 (configuration not stated)	44.7%	0.5%	18.2	8.1%	8.1	0.4%
Cc1cc(C)nc(Nc2n[nH]c(COc3ccccc3)n2)n1	-2.3%	-5.6%	13.4	-5.4%	2.5	27.7%
Cc1ccc(C(=O)N/C(=C\c2ccccc2)C(=O)NCc2cccnc2)cc1	?	0.1%	-7.3	-0.1%	15.0	19.2%
CC(Oc1ccc([N+](=O)[O-])cc1)C(=O)NCC1CCCO1 (configuration not stated)	-16.7%	-0.4%	-15.8	19.6%	-2.4	11.0%
Cc1c(NC(=O)OCCNC(=O)Nc2ccccc2)sc(=S)n1C	4.65µM*	2.8%	-12.7	-6.0%	-3.9	11.9%
SMILES	Pf growth 96h	SARS PLpro yeast	Shiga toxin inh	NS1 function inh	CHX counter	Pf growth 48h
COc1ccc2c(c1OC)C(=O)N1N=C(c3ccc(O)cc3)CC21 (configuration not stated)	33.0%	1.9%	-0.2	7.0%	15.2	1.31µM*
CSc1nc(-c2cccs2)c(C#N)c(=O)[nH]1	25.7%	0.8%	26.1	-2.3%	8.9*	32.8%
CCOC(=O)Cc1csc(NC(=O)c2cnc3sc(C)cn3c2=O)n1	16.9%	-5.0%	88.3*	-2.6%	42.7*	92.7%
C[C@H](C(=O)OCO/N=[N+](\[O-])N1CCCC1)c1cccc2ccccc12	.	.	14.8	.	13.5	.
COc1cc(OC)c2c(C)cc(=O)oc2c1C(CCN1CCOCC1)c1ccc(N(C)C)cc1 (configuration not stated)	?	0.2%	-14.0	-11.2%	-5.9	10.4µM*
OCCN1CCN(CC/C=C2/c3ccccc3Sc3ccc(C(F)(F)F)cc32)CC1	8.28µM*!	.	-26.9	-35.1%	-13.0	6.57µM*
Cc1cccc(Nc2ncnc3nc[nH]c23)c1	?	?	64.6*	-70.3%	38.5*	67.3%
COc1cccc(CNC23CC4CC(CC(C4)C2)C3)c1OCc1ccccc1	-14.5%	-0.6%	-4.2	-9.3%	-4.1	10.4µM*
Cc1cccnc1NC(=S)Nc1ccc(Cl)c(Cl)c1	?	-1.4%	102.8*	-7.6%	32.3*	43.5%
Cc1ccc2nc(N3CCC(C(=O)NC4CCCCC4)CC3)sc2c1	?	0.7%	-2.3	-19.9%	-9.3	-15.3%
CCN=C1NN=C(c2ccc(C)cc2)CS1	-47.9%	-2.9%	105.9*	-22.3%	38.0*	63.0%
O=C(Nc1ccc(NC(=O)c2cccc([N+](=O)[O-])c2)cc1)c1cccc([N+](=O)[O-])c1	-24.4%	9.3%	.	-33.3%	30.3*	?
O=C(NCCc1cccs1)C12CN(Cc3ccccc3)CC1C(c1cccc([N+](=O)[O-])c1)=NO2 (configuration not stated)	?	-13.0%	17.3	-5.5%	6.4	8.28µM*
Cc1cccn2c(N)c(-c3ccccc3)nc12	?	-0.7%	25.8	-12.7%	20.4*	37.8%
CCc1cccc(CC)c1NC(=O)CN1CCN(c2ccccc2)CC1	-0.6%	7.08µM*	-27.6	-17.7%	-5.2	-19.0%
CCCC(=O)NCc1ccncc1	18.6%	0.5%	-6.9	3.8%	-3.2	2.3%
Nc1ccccc1SCc1ccccc1Cl	46.4%	-0.7%	56.1*	1.9%	24.6*	29.7%
COc1cc2ccccc2cc1C(=O)N1CCCC(C(F)(F)F)C1 (configuration not stated)	0.465µM*	-1.7%	.	.	.	0.522µM*
CC(=O)N1CCN(Cc2nc3cc(NC(=O)c4ccc(F)cc4)ccc3n2C)CC1	-5.3%	0.2%	29.3	0.5%	8.1	0.5%
